The campaign covered roughly 96,000 compounds. About 1,200 (1.2%) were called active. The sample holds actives, similar compounds and a random draw of the others, so the mix is not that of the screen. Cut-off read from the data, not from the text of the source: active = activation fold above about 2; inactive = the rest.
target: Alkaline phosphatase, placental type (Homo sapiens) (UniProt P05187); test: PLAP enzyme activators, biochemical, luminescence, HTS (AID 696); conditions: purified PLAP enzyme, luminescent substrate read-out; at 20 µM; active compounds read high
Sequence (P05187 whole entry, looked up): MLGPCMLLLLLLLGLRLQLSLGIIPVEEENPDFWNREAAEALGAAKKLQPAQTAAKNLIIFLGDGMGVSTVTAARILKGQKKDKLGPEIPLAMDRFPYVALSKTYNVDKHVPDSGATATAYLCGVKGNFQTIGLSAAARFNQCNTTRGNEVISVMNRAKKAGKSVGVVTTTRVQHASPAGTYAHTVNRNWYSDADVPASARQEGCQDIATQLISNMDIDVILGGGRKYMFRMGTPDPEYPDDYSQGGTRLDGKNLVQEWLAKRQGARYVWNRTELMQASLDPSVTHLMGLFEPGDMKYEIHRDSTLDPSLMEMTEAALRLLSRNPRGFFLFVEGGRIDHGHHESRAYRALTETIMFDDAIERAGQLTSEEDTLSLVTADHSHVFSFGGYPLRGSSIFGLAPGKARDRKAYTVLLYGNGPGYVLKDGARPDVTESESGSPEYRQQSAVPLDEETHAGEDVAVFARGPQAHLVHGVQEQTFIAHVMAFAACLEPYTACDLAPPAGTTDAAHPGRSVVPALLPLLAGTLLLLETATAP

Activation fold, active:
CCCc1nnc(NC(=O)CN2C(=O)c3ccccc3S2(=O)=O)s1 2.2, C=CCNC(=S)NNc1ncnc2sc3c(c12)CC(C)(C)OC3 2.2, COc1cccc2sc(Nc3nc(C)c(C(C)=O)s3)nc12 2.4, CCOc1nnc(C)c2c(C)n(-c3cccc(Cl)c3)nc12 2.1, Cc1[nH]n(-c2cccc(Cl)c2)c(=O)c1/C=N/n1c(C)nc2ccccc2c1=O 2.1, COc1ccc(C2N=C(N)N=C(N)N2c2ccccc2)cc1OC (stereo unspecified) 2.5, Cc1occc1C(=O)NNC(=S)NCC(C)C 2.3, CC(C)(C)c1ccc(C(=O)NNC(=O)Cc2ccccc2)cc1 2.1, O=C(Nc1nnc(C2CC2)s1)c1ccccn1 2.3, CCc1ccc(N(CC)c2ncnc3nc[nH]c23)cc1 2, CCOC(=O)c1[nH]cnc1C(=O)NC1CCCCC1 2.2, COc1ccc(Cl)cc1NC(=O)CN(C)C(=O)CNC(=O)C12CC3CC(CC(C3)C1)C2 2

Activation fold, inactive:
O=C(Nc1cc(C(F)(F)F)ccc1Cl)c1cc2nc3c(c(C(F)(F)F)n2n1)CCCC3 1.6, S=C(NCc1cccs1)Nc1ccc(Cl)cc1 0.9, Cc1ccc(NC(=O)C(C)c2cccc(C(=O)c3ccccc3)c2)cc1 (stereo unspecified) 0.7, O=C(NCc1ccco1)c1ccc(Cn2c(=O)c3sccc3n(Cc3ccc(F)cc3)c2=O)cc1 1.3, COc1ccccc1C(=O)Nc1nc2nc(-c3ccccc3)cc(=O)n2[nH]1 1.1, CCC1Oc2ccc(Cl)cc2N(CC(=O)O)C1=O (stereo unspecified) 1, O=C(NCCCN1CCOCC1)c1cc2c(s1)CCC2 1.3, COC(=O)CSc1snnc1-c1ccc(Cl)c(Cl)c1 1, Cc1cccc(C)c1NC(=O)CSc1nnc(-c2ccccc2)n1Cc1ccc2c(c1)OCO2 1.4, Cc1ccc(NC(=S)NC(NC(=O)Cc2cccc3ccccc23)C(Cl)(Cl)Cl)cc1 (stereo unspecified) 0.6, O=C(Nc1cccc(Cl)c1)Nc1nnc(-c2ccccc2)o1 1.1, CCOC(=O)N1CCN(C(=O)CSc2ccc(Cl)cc2)CC1 1.4, CSc1nc(-c2ccco2)nn1C(=O)CCc1ccccc1 1.1, CO/N=C(/CS(=O)(=O)c1ccc(Br)cc1)c1ccc(OC)cc1 1.6, CCOc1cccc(-n2nnnc2-c2ccc(OC)cc2)c1 1.4, O=C(CN1CCSCC1)N/N=C/c1ccc(F)cc1F 1, CC1CCCN(C(C(=O)Nc2ccc(C(C)C)cc2)c2ccc3c(c2)OCO3)C1 (stereo unspecified) 1.6, CC(OC(=O)CN1C(=O)C2CCCCC2C1=O)C(=O)Nc1ncc(Cl)cc1Cl (stereo unspecified) 0.9, CNC(=O)CN1C(=O)c2ccccc2S1(=O)=O 0.9, CCOC(=O)c1nn(-c2cccc(C)c2)cc1C(=O)c1ccccc1 1.8, O=C(Nc1ccc2ccccc2c1)Nc1ccc2snnc2c1 0.9, Cn1c(N)c(C(=O)COC(=O)C23CC4CC(CC(C4)C2)C3)c(=O)n(C)c1=O 1.9, COc1ccc(C(=O)CSc2n[nH]c(N)n2)cc1 1.5, O=c1c2ccccc2nc(CSc2nnnn2-c2ccccc2)n1-c1ccccc1 0.9, CCOc1ccc(Nc2nc(Cc3nnc(SCC(=O)c4ccc(C)cc4)o3)cs2)cc1 0.7, COc1ccc(C2=NOC3(CC(=O)N(c4ccc(C)cc4)C3=O)C2)cc1 (stereo unspecified) 1.2, Cc1nn(C)cc1/C=C1\CCC/C(=C\c2cn(C)nc2C)C1=O 1.8, Cc1ccc(C(c2sc3nc(C)nn3c2O)N2CCN(c3ccc(F)cc3)CC2)cc1 (stereo unspecified) 1.7, O=C(CNC(=O)c1ccccc1)NCC(=O)OCc1ccc(Cl)cc1 0.9, O=C(CSc1ncn[nH]1)Nc1ccnc2ccccc12 1.9, COc1ccc(C2SCCN2S(=O)(=O)c2ccccc2)cc1OC (stereo unspecified) 1.3, CN(C)Cc1ccccc1C1(O)c2ccccc2CSc2ccccc21 (stereo unspecified) 1.1, CCn1c(C)nc2cc(C(=O)NNS(=O)(=O)c3ccc(C)cc3C)ccc21 1, Cc1cc([N+](=O)[O-])ccc1NCc1cccc([N+](=O)[O-])c1 1, CCCc1nc2scc(-c3ccc(C)cc3)c2c(=O)n1N 0.9, COc1ccccc1NC(=O)c1ccc2nc(N3C(=O)CCC3=O)sc2c1 1.1, O=C(CCCN1C(=O)c2cccc3cccc(c23)C1=O)N1CCN(Cc2ccc3c(c2)OCO3)CC1 1.6, Cc1cc(C(=O)OC(C)C(=O)Nc2cccc(S(=O)(=O)N3CCOCC3)c2)c(C)o1 (stereo unspecified) 1.7, CCCCCCCC(=O)NC(Nc1ccccc1OC)C(Cl)(Cl)Cl (stereo unspecified) 0.9, Cc1ccc(S(=O)(=O)Nc2nc(C)cc(-n3nc(C)cc3C)n2)cc1 1.4, O=S(=O)(NC1CCCCC1)c1ccc(F)c2ccccc12 0.7, COc1cc(NS(=O)(=O)c2ccc(N=Cc3c(C)[nH]n(-c4ccccc4)c3=O)cc2)nc(OC)n1 1.5, O=C(/C=C\NCC(=O)c1ccccc1)c1ccccc1 0.9, CCOC(=O)c1c(NC(=O)CCl)sc(C(=O)N(CC)CC)c1C 1.7, CCOc1cc(N2CCOCC2)c(OCC)cc1NC(=O)COc1cccc2cccnc12 1.4, O=C(c1cccs1)N1CCN(Cc2ccc3c(c2)OCO3)CC1 1.2, O=C(Nc1nnc(SCc2ccc(Cl)cc2Cl)s1)C1COc2ccccc2O1 (stereo unspecified) 1.1, COc1ccccc1OCc1nc2ccccc2s1 1, CCOC(=O)CSc1nnc(CNC(=O)Cc2ccccc2)n1-c1ccccc1OC 1, Cn1c(SCC(=O)NC2CCCCC2)nnc1-c1cc2ccccc2o1 1.1, C=CCn1c(SCc2c(C)noc2C)nc2sc3c(c2c1=O)CCC(C)C3 (stereo unspecified) 1.4, CC(=O)NS(=O)(=O)c1ccc(NC(=S)NC(=O)C(C)(C)C)cc1 1.1, COc1ccc(C(C#N)N2N=C(C)CC2(C)C)cc1 (stereo unspecified) 0.9, COc1ccc(CC(=O)Nc2nc3n(n2)C(c2ccccc2)CC(=O)N3)cc1OC (stereo unspecified) 1.5

— PubChem BioAssay AID696 (Sanford-Burnham Center for Chemical Genomics, 2007)
